# Measurements: paper PMC7862700, “An all-to-all approach to the identification of sequence-specific readers for epigenetic DNA modifications on cytosine”
# Legend:
# Test in all cases: DAPPL (digital affinity profiling via proximity ligation, sequencing); 10 mM Tris-HCl pH 7.5, 50 mM NaCl, 1 mM DTT, 4% glycerol, room temperature, 30 min; GST-TFs on glutathione beads, 16-mer random dsDNA library, 0.1% formaldehyde crosslink after washing; high values mean tight binding
# FEV = biological target: T1, FEV (Homo sapiens, UniProt Q99581 1-238); details: protein: recombinant; tags: N-terminal GST; dsDNA, one strand shown
# T1 sequence: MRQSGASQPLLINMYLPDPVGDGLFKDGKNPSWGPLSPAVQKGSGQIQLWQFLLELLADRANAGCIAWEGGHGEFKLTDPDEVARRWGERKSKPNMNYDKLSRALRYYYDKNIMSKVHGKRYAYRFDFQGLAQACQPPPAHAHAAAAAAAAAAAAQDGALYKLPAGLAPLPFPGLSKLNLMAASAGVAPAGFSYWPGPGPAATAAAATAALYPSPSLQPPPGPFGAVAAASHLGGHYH
# Outline: (§1)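 Yeast served to express human transcription factors as GST fusions, which were then captured on glutathione beads and labelled with DNA barcodes. Pooled with a tag-only sample, they were incubated with 200 nmole of a 16-mer random double-stranded DNA library for 30 min at room temperature in Tris/NaCl/DTT/glycerol buffer, washed, crosslinked with 0.1% formaldehyde, ligated by proximity, amplified by PCR and sequenced. Dividing each hexamer's read frequency for a factor by its frequency for the tag-only sample gives the binding signal.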
# ETV5 = ETV5 (Homo sapiens, UniProt P41161 1-510); details: protein: recombinant; tags: N-terminal GST; dsDNA, one strand shown
# Chain of ETV5 (P41161 whole entry): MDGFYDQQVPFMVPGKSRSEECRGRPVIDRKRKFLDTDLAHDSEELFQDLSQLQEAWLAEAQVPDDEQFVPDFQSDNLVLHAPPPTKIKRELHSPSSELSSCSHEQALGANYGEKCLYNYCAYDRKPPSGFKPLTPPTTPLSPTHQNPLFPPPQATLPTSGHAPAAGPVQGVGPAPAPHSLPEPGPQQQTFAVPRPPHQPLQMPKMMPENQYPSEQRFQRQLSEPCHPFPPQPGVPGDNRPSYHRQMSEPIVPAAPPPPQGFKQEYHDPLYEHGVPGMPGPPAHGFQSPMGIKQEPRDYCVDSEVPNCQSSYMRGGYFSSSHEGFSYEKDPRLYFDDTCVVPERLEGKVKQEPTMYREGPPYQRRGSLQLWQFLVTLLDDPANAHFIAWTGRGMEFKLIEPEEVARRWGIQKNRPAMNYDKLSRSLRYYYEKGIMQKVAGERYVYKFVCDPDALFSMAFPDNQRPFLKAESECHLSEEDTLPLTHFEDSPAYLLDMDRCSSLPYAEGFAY
# Outline: as §1
# HSF1 = HSF1 (Homo sapiens, UniProt Q00613 1-529); details: protein: recombinant; tags: N-terminal GST; chain copies: 3; dsDNA, one strand shown
# Chain of HSF1 (Q00613 whole entry): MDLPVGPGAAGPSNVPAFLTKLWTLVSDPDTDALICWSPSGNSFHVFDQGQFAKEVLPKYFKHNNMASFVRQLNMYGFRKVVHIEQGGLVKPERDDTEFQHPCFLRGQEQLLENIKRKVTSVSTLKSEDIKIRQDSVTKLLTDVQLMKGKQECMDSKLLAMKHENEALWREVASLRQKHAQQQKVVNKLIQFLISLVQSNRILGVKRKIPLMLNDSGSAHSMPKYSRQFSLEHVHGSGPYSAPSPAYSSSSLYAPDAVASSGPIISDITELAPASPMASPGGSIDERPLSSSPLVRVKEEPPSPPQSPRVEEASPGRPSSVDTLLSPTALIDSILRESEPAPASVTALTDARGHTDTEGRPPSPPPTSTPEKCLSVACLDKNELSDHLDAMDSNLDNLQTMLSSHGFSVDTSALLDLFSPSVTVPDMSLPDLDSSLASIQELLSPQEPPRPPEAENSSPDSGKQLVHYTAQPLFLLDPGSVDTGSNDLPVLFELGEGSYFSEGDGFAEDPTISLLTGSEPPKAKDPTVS
# Outline: as §1
# SPIC = biological target: T2, SPIC (Homo sapiens, UniProt Q8N5J4 1-248); details: protein: recombinant; tags: N-terminal GST; dsDNA, one strand shown
# T2 sequence: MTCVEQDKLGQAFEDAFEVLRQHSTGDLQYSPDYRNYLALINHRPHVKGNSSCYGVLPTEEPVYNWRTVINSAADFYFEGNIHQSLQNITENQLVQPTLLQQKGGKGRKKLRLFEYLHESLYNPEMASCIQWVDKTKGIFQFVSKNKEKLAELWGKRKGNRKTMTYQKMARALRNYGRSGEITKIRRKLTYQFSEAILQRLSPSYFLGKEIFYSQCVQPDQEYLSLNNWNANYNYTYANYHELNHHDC
# Outline: as §1
# ELF4 = ELF4 (Homo sapiens, UniProt Q99607 1-663); details: protein: recombinant; tags: N-terminal GST; dsDNA, one strand shown
# Chain of ELF4 (Q99607 whole entry): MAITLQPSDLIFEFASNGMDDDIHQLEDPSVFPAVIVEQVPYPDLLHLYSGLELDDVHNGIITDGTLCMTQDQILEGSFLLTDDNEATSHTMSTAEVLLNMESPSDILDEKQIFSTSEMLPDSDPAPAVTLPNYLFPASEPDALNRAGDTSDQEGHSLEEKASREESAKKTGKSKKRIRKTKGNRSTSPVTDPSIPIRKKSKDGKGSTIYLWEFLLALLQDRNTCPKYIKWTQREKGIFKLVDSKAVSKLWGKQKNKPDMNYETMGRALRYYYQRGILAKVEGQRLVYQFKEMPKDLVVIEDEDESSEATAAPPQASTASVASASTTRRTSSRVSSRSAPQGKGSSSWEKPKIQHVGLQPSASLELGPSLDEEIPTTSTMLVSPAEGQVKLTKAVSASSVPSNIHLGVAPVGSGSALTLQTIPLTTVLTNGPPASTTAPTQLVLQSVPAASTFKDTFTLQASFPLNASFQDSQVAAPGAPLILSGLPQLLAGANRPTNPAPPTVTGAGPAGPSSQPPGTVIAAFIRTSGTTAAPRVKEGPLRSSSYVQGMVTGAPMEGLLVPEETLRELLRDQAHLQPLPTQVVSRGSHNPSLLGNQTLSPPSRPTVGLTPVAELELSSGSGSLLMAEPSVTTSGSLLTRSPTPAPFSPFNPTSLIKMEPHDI
# Outline: as §1
# ELK4 = biological target: T3, ELK4 (Homo sapiens, UniProt P28324-2 1-405); details: protein: recombinant; tags: N-terminal GST; dsDNA, one strand shown
# T3 sequence: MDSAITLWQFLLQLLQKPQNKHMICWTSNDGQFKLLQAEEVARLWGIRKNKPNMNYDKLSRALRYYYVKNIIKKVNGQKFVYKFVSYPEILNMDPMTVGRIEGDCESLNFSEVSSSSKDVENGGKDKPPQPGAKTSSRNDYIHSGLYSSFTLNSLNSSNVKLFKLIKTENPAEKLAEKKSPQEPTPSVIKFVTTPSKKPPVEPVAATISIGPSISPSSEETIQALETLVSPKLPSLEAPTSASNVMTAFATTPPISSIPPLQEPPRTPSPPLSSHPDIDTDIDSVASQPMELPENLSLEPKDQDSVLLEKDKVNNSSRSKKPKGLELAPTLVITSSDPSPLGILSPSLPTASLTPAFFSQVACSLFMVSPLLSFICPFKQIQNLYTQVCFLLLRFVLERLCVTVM
# Outline: as §1
# ETV2 = biological target: T4, ETV2 (Homo sapiens, UniProt O00321 1-342); details: protein: recombinant; tags: N-terminal GST; dsDNA, one strand shown
# T4 sequence: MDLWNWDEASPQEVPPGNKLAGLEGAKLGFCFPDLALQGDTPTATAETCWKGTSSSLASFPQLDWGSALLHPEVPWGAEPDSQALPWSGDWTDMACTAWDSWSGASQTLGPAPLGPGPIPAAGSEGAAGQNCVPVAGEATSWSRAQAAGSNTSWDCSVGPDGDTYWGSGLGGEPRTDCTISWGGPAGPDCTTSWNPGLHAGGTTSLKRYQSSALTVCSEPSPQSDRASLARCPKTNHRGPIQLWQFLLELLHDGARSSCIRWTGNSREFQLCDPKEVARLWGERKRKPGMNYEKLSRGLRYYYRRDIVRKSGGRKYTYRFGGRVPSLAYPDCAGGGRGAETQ
# Outline: as §1
# ELF3 = biological target: T5, ELF3 (Homo sapiens, UniProt P78545 1-371); details: protein: recombinant; tags: N-terminal GST; dsDNA, one strand shown
# T5 sequence: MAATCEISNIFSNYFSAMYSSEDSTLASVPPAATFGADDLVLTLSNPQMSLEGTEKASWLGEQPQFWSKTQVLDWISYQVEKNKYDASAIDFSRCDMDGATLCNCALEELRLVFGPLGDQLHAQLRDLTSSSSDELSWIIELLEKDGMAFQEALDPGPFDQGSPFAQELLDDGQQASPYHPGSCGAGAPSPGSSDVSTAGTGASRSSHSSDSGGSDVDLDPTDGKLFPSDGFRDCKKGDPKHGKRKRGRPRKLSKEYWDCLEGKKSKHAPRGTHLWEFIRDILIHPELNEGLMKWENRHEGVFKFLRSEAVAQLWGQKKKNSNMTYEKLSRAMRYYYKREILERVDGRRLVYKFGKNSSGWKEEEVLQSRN
# Outline: as §1
# CRX = CRX (Homo sapiens, UniProt O43186 1-299); details: protein: recombinant; tags: N-terminal GST; dsDNA, one strand shown
# Chain of CRX (O43186 whole entry): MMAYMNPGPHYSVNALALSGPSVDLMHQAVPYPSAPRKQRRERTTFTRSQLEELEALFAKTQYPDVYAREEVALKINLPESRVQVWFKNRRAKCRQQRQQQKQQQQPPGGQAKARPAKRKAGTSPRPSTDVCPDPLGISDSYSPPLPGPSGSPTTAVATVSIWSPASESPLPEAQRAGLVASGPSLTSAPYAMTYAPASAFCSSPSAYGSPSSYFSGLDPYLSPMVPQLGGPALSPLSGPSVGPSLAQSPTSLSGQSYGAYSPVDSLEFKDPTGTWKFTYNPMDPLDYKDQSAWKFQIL
# Outline: as §1
# ETV1 = ETV1 (Homo sapiens, UniProt P50549 1-477); details: protein: recombinant; tags: N-terminal GST; dsDNA, one strand shown
# Chain of ETV1 (P50549 whole entry): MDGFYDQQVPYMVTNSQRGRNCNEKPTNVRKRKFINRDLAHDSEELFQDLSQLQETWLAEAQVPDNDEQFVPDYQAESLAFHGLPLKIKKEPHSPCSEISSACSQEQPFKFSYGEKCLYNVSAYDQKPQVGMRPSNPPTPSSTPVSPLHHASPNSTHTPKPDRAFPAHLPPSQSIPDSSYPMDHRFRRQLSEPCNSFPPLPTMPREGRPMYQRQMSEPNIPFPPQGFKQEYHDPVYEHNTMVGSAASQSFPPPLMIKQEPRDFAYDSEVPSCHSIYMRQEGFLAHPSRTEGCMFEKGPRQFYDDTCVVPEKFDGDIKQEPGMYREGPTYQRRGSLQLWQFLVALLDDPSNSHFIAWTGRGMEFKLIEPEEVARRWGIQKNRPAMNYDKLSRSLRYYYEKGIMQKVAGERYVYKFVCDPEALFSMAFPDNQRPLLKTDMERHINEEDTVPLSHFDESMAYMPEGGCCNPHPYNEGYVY
# Outline: as §1
# ERF = biological target: T6, ERF (Homo sapiens, UniProt P50548 1-548); details: protein: recombinant; tags: N-terminal GST; dsDNA, one strand shown
# T6 sequence: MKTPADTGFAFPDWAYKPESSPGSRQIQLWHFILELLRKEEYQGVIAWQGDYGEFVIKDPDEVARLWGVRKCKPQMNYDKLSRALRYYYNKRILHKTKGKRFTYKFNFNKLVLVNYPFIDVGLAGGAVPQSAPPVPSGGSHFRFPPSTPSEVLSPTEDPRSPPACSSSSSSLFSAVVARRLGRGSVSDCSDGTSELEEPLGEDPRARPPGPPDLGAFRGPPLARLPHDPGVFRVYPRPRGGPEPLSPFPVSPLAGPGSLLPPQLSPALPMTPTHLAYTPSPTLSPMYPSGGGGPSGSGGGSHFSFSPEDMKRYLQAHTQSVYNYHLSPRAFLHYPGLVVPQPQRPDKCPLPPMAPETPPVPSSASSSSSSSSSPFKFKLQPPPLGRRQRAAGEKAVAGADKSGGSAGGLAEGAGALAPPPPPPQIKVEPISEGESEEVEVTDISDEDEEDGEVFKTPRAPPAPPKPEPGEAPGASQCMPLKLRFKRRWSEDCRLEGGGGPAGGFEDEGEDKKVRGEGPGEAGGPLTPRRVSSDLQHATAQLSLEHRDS
# Outline: as §1
# ETV3L = biological target: T7, ETV3L (Homo sapiens, UniProt Q6ZN32 1-361); details: protein: recombinant; tags: N-terminal GST; dsDNA, one strand shown
# T7 sequence: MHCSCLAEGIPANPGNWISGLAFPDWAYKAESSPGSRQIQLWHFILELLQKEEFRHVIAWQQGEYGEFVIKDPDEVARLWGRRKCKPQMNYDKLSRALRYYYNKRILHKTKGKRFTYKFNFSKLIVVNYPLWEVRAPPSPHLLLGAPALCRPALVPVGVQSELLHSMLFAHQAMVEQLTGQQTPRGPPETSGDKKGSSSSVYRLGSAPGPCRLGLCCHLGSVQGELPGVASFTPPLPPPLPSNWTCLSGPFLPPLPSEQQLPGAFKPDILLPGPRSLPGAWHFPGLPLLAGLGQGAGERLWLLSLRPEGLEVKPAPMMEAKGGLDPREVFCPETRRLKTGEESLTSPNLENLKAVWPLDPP
# Outline: as §1
# ETS2 = biological target: T8, ETS2 (Homo sapiens, UniProt P15036 1-469); details: protein: recombinant; tags: N-terminal GST; dsDNA, one strand shown
# T8 sequence: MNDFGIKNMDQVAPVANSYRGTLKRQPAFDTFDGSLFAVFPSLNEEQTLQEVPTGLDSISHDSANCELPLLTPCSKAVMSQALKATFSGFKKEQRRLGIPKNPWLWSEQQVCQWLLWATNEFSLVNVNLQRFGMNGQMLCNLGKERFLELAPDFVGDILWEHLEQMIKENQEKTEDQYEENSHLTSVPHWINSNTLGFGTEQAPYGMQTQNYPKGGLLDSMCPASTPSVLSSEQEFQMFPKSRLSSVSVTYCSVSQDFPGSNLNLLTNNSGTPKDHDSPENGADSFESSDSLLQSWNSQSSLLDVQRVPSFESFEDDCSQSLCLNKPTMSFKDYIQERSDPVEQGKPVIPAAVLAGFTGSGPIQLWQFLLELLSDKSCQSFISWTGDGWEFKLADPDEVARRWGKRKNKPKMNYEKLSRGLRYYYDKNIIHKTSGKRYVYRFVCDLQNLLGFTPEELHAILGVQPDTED
# Outline: as §1
# SPDEF = biological target: T9, SPDEF (Homo sapiens, UniProt O95238 1-335); details: protein: recombinant; tags: N-terminal GST; dsDNA, one strand shown
# T9 sequence: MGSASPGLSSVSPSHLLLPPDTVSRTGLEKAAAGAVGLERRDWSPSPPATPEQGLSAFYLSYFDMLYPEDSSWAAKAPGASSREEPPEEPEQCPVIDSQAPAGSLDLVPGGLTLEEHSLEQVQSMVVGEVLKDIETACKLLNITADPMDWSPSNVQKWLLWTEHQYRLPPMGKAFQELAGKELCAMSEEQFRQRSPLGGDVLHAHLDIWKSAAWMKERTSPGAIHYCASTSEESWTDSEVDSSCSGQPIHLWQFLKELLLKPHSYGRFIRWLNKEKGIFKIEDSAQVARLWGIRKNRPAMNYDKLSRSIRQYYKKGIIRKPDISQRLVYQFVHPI
# Outline: as §1
# ETV7 = biological target: T10, ETV7 (Homo sapiens, UniProt Q9Y603 1-341); details: protein: recombinant; tags: N-terminal GST; dsDNA, one strand shown
# T10 sequence: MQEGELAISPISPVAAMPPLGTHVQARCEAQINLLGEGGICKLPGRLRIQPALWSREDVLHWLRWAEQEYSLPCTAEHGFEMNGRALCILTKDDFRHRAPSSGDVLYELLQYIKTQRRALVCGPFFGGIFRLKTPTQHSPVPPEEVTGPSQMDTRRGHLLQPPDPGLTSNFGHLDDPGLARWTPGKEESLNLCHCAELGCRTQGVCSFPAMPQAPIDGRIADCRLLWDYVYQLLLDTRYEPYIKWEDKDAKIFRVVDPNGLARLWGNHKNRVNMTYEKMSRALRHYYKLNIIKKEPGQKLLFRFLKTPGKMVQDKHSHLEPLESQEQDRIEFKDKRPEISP
# Outline: as §1
# ELF5 = biological target: T11, ELF5 (Homo sapiens, UniProt Q9UKW6-2 1-255); details: protein: recombinant; tags: N-terminal GST; dsDNA, one strand shown
# T11 sequence: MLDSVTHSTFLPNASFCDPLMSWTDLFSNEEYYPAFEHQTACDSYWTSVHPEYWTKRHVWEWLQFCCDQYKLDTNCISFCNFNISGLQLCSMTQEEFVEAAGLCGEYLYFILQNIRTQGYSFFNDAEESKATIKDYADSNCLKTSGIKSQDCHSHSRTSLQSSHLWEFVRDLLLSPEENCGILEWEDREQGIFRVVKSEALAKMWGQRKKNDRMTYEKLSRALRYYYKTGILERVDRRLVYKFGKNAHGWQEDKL
# Outline: as §1
# ETV3 = biological target: T12, ETV3 (Homo sapiens, UniProt P41162-2 1-143); details: protein: recombinant; tags: N-terminal GST; dsDNA, one strand shown
# T12 sequence: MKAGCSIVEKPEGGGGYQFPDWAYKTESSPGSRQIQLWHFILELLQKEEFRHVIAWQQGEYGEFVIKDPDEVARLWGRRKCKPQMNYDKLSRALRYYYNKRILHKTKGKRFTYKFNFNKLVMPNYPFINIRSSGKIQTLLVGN
# Outline: as §1
# ETV6 = ETV6 (Homo sapiens, UniProt P41212 1-452); details: protein: recombinant; tags: N-terminal GST; dsDNA, one strand shown
# Chain of ETV6 (P41212 whole entry): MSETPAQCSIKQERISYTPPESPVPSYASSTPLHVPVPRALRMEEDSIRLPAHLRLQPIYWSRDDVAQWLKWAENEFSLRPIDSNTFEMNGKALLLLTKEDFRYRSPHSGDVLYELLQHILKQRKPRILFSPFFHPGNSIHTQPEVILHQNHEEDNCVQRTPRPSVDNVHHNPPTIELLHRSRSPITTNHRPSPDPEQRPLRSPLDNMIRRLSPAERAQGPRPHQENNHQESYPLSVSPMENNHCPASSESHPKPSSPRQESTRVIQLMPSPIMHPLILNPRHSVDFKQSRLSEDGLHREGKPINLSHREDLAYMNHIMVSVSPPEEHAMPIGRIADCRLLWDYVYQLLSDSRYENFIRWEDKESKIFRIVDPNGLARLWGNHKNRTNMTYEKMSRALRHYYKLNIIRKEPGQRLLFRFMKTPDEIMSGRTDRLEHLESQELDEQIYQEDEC
# Outline: as §1
sequence,measurement,setting,value
TTTTGC,binding signal,FEV,"1.3 fold enrichment (6-mer frequency, TF over GST control)"
same,binding signal,ETV5,"1.34 fold enrichment (6-mer frequency, TF over GST control)"
same,binding signal,HSF1,"1.36 fold enrichment (6-mer frequency, TF over GST control)"
same,binding signal,SPIC,"1.25 fold enrichment (6-mer frequency, TF over GST control)"
same,binding signal,ELF4,"1.42 fold enrichment (6-mer frequency, TF over GST control)"
same,binding signal,ELK4,"1.3 fold enrichment (6-mer frequency, TF over GST control)"
same,binding signal,ETV2,"1.53 fold enrichment (6-mer frequency, TF over GST control)"
same,binding signal,ELF3,"1.34 fold enrichment (6-mer frequency, TF over GST control)"
same,binding signal,CRX,"1.41 fold enrichment (6-mer frequency, TF over GST control)"
same,binding signal,ETV1,"1.34 fold enrichment (6-mer frequency, TF over GST control)"
same,binding signal,ERF,"1.53 fold enrichment (6-mer frequency, TF over GST control)"
same,binding signal,ETV3L,"1.35 fold enrichment (6-mer frequency, TF over GST control)"
same,binding signal,ETS2,"1.31 fold enrichment (6-mer frequency, TF over GST control)"
same,binding signal,SPDEF,"1.35 fold enrichment (6-mer frequency, TF over GST control)"
same,binding signal,ETV7,"1.36 fold enrichment (6-mer frequency, TF over GST control)"
same,binding signal,ELF5,"1.27 fold enrichment (6-mer frequency, TF over GST control)"
same,binding signal,ETV3,"1.15 fold enrichment (6-mer frequency, TF over GST control)"
same,binding signal,ETV6,"1.49 fold enrichment (6-mer frequency, TF over GST control)"
